{"source": "PubChem BioAssay (Tox21)", "note": "Results filed as inconclusive are left out. A call without a number means that no potency is given here. Activity calls are given as the source filed them. Calls follow the shape of the dose curve; as a rule, active = well fitted inhibition curve with a large enough effect in the repeat runs; inconclusive = weak or mixed curves; inactive = flat fitted curve, though single readings scatter. Potency is read from the fitted curve at half-maximal effect.", "data": [{"biological_target": "Luciferin 4-monooxygenase (Photinus pyralis) (UniProt P08659)", "sequence (P08659 whole entry, looked up)": "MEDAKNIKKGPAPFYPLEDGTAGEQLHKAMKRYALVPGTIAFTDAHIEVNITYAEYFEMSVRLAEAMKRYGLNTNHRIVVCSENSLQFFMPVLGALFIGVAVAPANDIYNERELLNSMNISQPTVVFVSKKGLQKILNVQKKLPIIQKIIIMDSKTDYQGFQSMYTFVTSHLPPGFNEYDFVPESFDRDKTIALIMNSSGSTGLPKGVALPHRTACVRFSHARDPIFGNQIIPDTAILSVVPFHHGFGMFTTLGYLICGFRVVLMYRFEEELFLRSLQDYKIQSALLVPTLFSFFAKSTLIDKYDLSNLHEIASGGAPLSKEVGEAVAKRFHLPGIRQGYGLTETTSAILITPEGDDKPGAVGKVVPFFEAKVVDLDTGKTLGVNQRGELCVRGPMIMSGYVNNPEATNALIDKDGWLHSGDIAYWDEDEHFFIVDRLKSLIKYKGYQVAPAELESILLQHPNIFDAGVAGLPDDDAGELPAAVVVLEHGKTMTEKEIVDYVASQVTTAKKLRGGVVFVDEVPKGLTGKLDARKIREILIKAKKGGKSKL", "assay": "qHTS assay to identify small molecule inhibitors of firefly luciferase (AID 1224835); also: nearly all actives have a fitted effect of over 25% in size", "details": "purified P. pyralis luciferase, luminescence inhibition; series mostly up to 115 µM", "from_the_text": "U.S. Tox21 Program National Center for Advancing Translational Sciences [NCATS] NIH Chemical Genomics Center [NCGC] U.S. Environmental Protection Agency [EPA] National Institutes of Environmental Health Sciences [NIEHS] National Toxicology Program [NTP] U.S. Food and Drug Administration [FDA] Tox21 Assay Overview: Firefly (Photinus pyralis) luciferase is one of the most commonly used transcriptional reporters. Firefly luciferase reporter-gene assays are generally considered one of the most sensitive assay types (Wood, 1995; Wood, 1998). However, it was initially observed, in 1991, by Thompson et al., that compounds that resemble the substrates of firefly luciferase (FLuc) can act as competitive inhibitors of the enzyme, and that these compounds, upon interaction with luciferase in the cell, can actually stabilize the protein and increase its half-life. Previous profiling work by other groups to determine the prevalence of compounds that affect FLuc enzymatic activity (PubChem AID 411) identified that ~3% of the MLSMR library (then at ~72K) inhibited FLuc. […] Thus the Tox21 10K library is profiled for activity against FLuc using a biochemical assay of purified FLuc and KM concentrations of FLuc substrates (D-luciferin and ATP).\nThese assay plates were then treated with 23nL of compound or DMSO using a Kalypsys pin tool, which allows for delivery of a 6-point interplate titration of each compound to the assay plate (quantitative HTS.) 1 uL of firefly luciferase mix (containing 50 mM Tris acetate, pH 7.6, 0.04 uM P. pyralis luciferase, 0.01% Tween, 0.05% BSA and dH2O) was then delivered by FRD to each well. Luciferase activity was then measured using a ViewLux CCD imager.", "values": [{"smiles": "Cc1ccc(NC=O)c(C)c1", "Potency": "inactive"}, {"smiles": "O=C(NC1CCN(CCc2c[nH]c3ccccc23)CC1)c1ccccc1", "Potency": "inactive"}, {"smiles": "Nc1nc(Cl)nc2c1ncn2[C@H]1C[C@H](O)[C@@H](CO)O1", "Potency": "inactive"}, {"smiles": "NC(=O)c1cc[n+](CC2=C(C(=O)[O-])N3C(=O)[C@@H](NC(=O)Cc4cccs4)[C@H]3SC2)cc1", "Potency": "inactive"}, {"smiles": "C[C@]12CCC(=O)C=C1[C@@H]1C[C@@H]1[C@H]1[C@@H]3[C@@H]4C[C@@H]4[C@@]4(CCC(=O)O4)[C@@]3(C)CC[C@@H]12", "Potency": "inactive"}, {"smiles": "Oc1ccc(Oc2ccccc2)cc1", "Potency": "inactive"}, {"smiles": "CO[C@@H]1[C@@H](O[C@@H]2O[C@H](C)[C@@H](O[C@H]3C[C@@](C)(O)[C@@H](O)[C@H](C)O3)[C@H](N(C)C)[C@H]2O)[C@@H](CC=O)C[C@@H](C)[C@@H](O[C@@H]2CC[C@H](N(C)C)[C@@H](C)O2)/C=C/C=C/C[C@@H](C)OC(=O)C[C@H]1OC(C)=O", "Potency": "inactive"}, {"smiles": "CCc1c(C)[nH]c2c1C(=O)C(CN1CCOCC1)CC2", "note": "(stereo not given)", "Potency": "inactive"}, {"smiles": "Clc1nc2ccccc2nc1Cl", "Potency": "inactive"}, {"smiles": "CCCCOC(=O)C(C)Oc1ccc(Oc2ccc(C(F)(F)F)cn2)cc1", "note": "(stereo not given)", "Potency": "inactive"}, {"smiles": "CS(C)=O", "Potency": "inactive"}, {"smiles": "CCOc1ccc(NC(C)=O)cc1N", "Potency": "inactive"}, {"smiles": "N#CCCCC(C#N)CCC#N", "note": "(stereo not given)", "Potency": "inactive"}, {"smiles": "CC[C@H](NC(C)C)[C@H](O)c1ccc(O)c2[nH]c(=O)ccc12", "Potency": "inactive"}, {"smiles": "CC(CCl)OC(C)CCl", "note": "(stereo not given)", "Potency": "inactive"}, {"smiles": "CC(COc1ccccc1)NC(C)C(O)c1ccc(O)cc1", "note": "(stereo not given)", "Potency": "inactive"}, {"smiles": "CC1=C(C)C(=O)C(C(CCCCCC(=O)O)c2ccccc2)=C(C)C1=O", "note": "(stereo not given)", "Potency": "inactive"}, {"smiles": "Cc1c(-c2cccnc2)c2ccccc2n1CCCCC(=O)O", "Potency": "39.9 µM (active)"}, {"smiles": "CO[C@@H]1COCC[C@@H]1N[C@@H]1CC[C@@](C(=O)N2CCc3ncc(C(F)(F)F)cc3C2)(C(C)C)C1", "Potency": "inactive"}, {"smiles": "Nc1cccc2c(=O)[nH][nH]c(=O)c12", "Potency": "inactive"}, {"smiles": "CCCOC(C)=O", "Potency": "inactive"}, {"smiles": "CCC(C(=O)O)c1ccc(N2Cc3ccccc3C2=O)cc1", "note": "(stereo not given)", "Potency": "9.77 µM (active)"}, {"smiles": "Cc1c(Cl)cccc1Nc1ccccc1C(=O)O", "Potency": "inactive"}, {"smiles": "CCN(CCCCOC(=O)c1ccc(OC)c(OC)c1)C(C)Cc1ccc(OC)cc1", "note": "(stereo not given)", "Potency": "inactive"}, {"smiles": "FC(F)(Cl)C(F)(Cl)Cl", "Potency": "inactive"}, {"smiles": "CC(C)=CCC[C@H](C)CCO", "Potency": "inactive"}, {"smiles": "CCOc1ccccc1O", "Potency": "inactive"}, {"smiles": "O=C1OC(=O)C2CC=CCC12", "note": "(stereo not given)", "Potency": "inactive"}, {"smiles": "O=C1c2ccccc2C(=O)C1c1ccc2cc(S(=O)(=O)O)cc(S(=O)(=O)O)c2n1", "Potency": "30.6 µM (active)"}, {"smiles": "COc1ccc(/C(C)=C/C(=O)O)c(OC)c1", "Potency": "inactive"}, {"smiles": "CC1=C(C)C(=O)C(CCCCC#CCCCC#CCO)=C(C)C1=O", "Potency": "inactive"}, {"smiles": "O=C(O)c1c2ccccc2cc2ccccc12", "Potency": "inactive"}, {"smiles": "CC(=O)CC/C=C(\\C)CC/C=C(\\C)CC/C=C(\\C)CCC=C(C)C", "Potency": "inactive"}, {"smiles": "CCCCOC(=O)CC#N", "Potency": "inactive"}, {"smiles": "Nc1ccc(C(=O)Oc2ccccc2)c(O)c1", "Potency": "13.8 µM (active)"}, {"smiles": "COC(=O)Cc1cccc2ccccc12", "Potency": "inactive"}, {"smiles": "CCCCCCOC(=O)c1ccccc1", "Potency": "15.9 µM (active)"}, {"smiles": "CC(C)NC(=O)c1ccccc1N", "Potency": "inactive"}, {"smiles": "O=C(Nc1ccccc1)c1cc([N+](=O)[O-])ccc1Cl", "Potency": "inactive"}, {"smiles": "Cc1c(N=C=O)cccc1N=C=O", "Potency": "inactive"}]}]}
